# Pf apPOL inh: Pf-apPOL DNA polymerase inhibition; Recombinant Pf-apPOL, molecular beacon fluorescence, 1.5 h; inhibition, % at 10 µM; 210,000 tested, 0.25% active; AID 1794808
# mHTT CaM bind: inhibitors of human mutant huntingtin-calmodulin interaction. inhibition, % at 15 µM. P42858. AlphaScreen His-mHTT/GST-CaM binding, luminescence. AID 1671202. 190,000 tested, 3.6% active;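 note: 0% = both proteins with DMSO and 100% = one protein alone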
# * marks the source's active call; other numbers are inactive results; i = inactive; nt = no result shown; + = active, no number; ! = repeats disagree. The list is not random: actives were taken first. Their share in the collection is about 3.6%. Cut-off read from the data, not from the text of the source: active = inhibition above about 50%; inactive = the rest.
SMILES,Pf apPOL inh,mHTT CaM bind
COc1ccc2cccc(NC(=O)c3c[nH]c4ccccc34)c2n1,-1,58*
COc1cccc(CN2CCc3nc(N4CCN(c5ccccc5)CC4)ncc3C2)c1OC,0,47
Cc1ccc(CCNS(=O)(=O)c2ccc3[nH]c4c(c3c2)CCCC4)cc1,0,85*
CCCC1CCC2(CCCN2CCOC(=S)Nc2ccccc2Cl)CC1 (stereo not given),-9,-8
C[C@H]1C(c2ccc(F)cc2)=NN(c2ccccc2)[C@@H]1CO,0,-85
O=[N+]([O-])c1ccc(-c2csc(=Nc3ccccc3)n2CCO)cc1,1,32
COc1ccc(C2CC(=O)Nc3n[nH]c(-c4ccc(Cl)cc4)c32)cc1OC (stereo not given),-1,5
Cn1c2c(c3ccccc31)CN(C(=O)c1cccs1)CC2,13,100*
O=C(O)c1nn2c(c1Cl)NC(c1cccs1)CC2C(F)(F)F (stereo not given),3,-1
CCNC(=O)N1CCc2c(c(COCc3ccc(F)cc3Cl)nn2C)C1,-2,7
CCCCC[C@H](C)N1C[C@H](COCc2ccccc2)Oc2cc(N3CC[C@H](N(C)C)C3)ccc2S1(=O)=O,-37,-14
CCN1CCn2c(nc3cc(C(=O)Nc4cccc(F)c4)ccc32)C1=O,2,-6
Cc1ccc(C)c(NC(=O)CN2CCc3ccccc3C2C(=O)N2CCC(C)CC2)c1 (stereo not given),-6,12
O=c1cc(CN2CCCCCC2)c2cc3c(cc2o1)OCO3,1,-4
CCn1cnc2cc(CNC(=O)c3ccc(C(F)(F)F)cc3)ccc21,-6,12
Cc1ccc(C(N)=NC(=NS(=O)(=O)c2ccccc2)c2ccccc2)cc1,2,5
CCc1ccc(CNC(=O)CN2C(=O)C3CCCN3C(=O)c3ccc(F)cc32)cc1 (stereo not given),-3,7
O=C1C(N2CCOCC2)=CC(=NS(=O)(=O)c2ccccc2)c2ccccc21,-6,72*
COc1ccc(OC)c(Nc2ncc3c(n2)CCN(Cc2ccc(F)cc2)C3)c1,0,3
Cc1ccc(CNc2ccc3c(c2)OCO3)c(C)c1,2,100*
Cc1csc(NC(=O)CSc2ccc(Cl)cc2)c1C(N)=O,-6,nt
Cc1ccc(CNC(=O)C2CCN(c3nccnc3Oc3cccc(C)c3)CC2)cc1,1,1
CC(C)C(=O)N1CCN(c2ccc(Cl)cc2)C(=O)C1C (stereo not given),-4,-3
CCCCC(=O)N1CCC(c2ccn3ncc(C(=O)N4CCOCC4)c3c2)CC1,3,2
COc1ccc(C(=O)Nc2ccc(C)cc2)cc1OC,-5,4
SMILES,Pf apPOL inh,mHTT CaM bind
O=S(=O)(c1ccc(Cl)c(S(=O)(=O)N2CCOCC2)c1)N1CCOCC1,3,-2
C[C@@H]1CC=C[C@H]2[C@H]1C(=O)N(Cc1ccccc1)[C@H]2c1ccoc1,1,15
COc1ccc(C(=O)NCc2cccnc2)cc1Cl,0,-4
CCCc1cc(C2CCCN2C(=O)Nc2ccc(C)cc2Cl)no1 (stereo not given),-1,-10
O=C(CN1CCC(c2nnc(-c3ccco3)s2)CC1)c1ccc(Cl)cc1,4,72*
COc1ccc(C2Oc3ccc(Cl)cc3C3CC(c4ccco4)=NN32)cc1 (stereo not given),-16,37
CCCn1c(C(=O)N2CCN(C(C)=O)CC2)cc2sc(Br)cc21,-2,54*
O=C1NC(=O)/C(=C/c2cc(Cl)cc(Cl)c2O)S1,-12,86*
CCOc1cc(/C=C2\SC(=N)NC2=O)ccc1OCc1ccc(Br)cc1,3,34
CC(C)c1ccc(NC(=O)C(c2ccccc2)N(C)C(=O)c2cnccn2)cc1 (stereo not given),-1,20
O=c1c(=O)n(-c2ccc3c(c2)OCCO3)ccn1Cc1cccc(Cl)c1,4,-3
O=C(NCC1CCCO1)c1ccccc1[N+](=O)[O-] (stereo not given),-15,1
CCc1ccc(N(CC)C(=O)c2ccc3[nH]c4c(c3c2)CN(C(C)=O)CC4)cc1,-2,68*
COc1ccc(C2c3sc(=O)[nH]c3SC3C4CCC(C4)C23)cc1 (stereo not given),-4,38
COc1ccc(Cl)cc1S(=O)(=O)N1CCCC(C)(C(=O)NCc2ccccc2)C1 (stereo not given),-2,95*
Cc1cc(Sc2ncnc3cc(-c4ccc(F)cc4)sc23)c(C)cc1Cl,-4,nt
CC(C)C1C(=O)N(Cc2cn(CCC3OCCCO3)nn2)CCS(=O)(=O)N1Cc1ccc(-c2cccc(N(C)C)c2)cc1 (stereo not given),-6,61*
NS(=O)(=O)c1ccc(NC(NC(=O)c2cccs2)C(=O)c2ccccc2)cc1 (stereo not given),8,11
O=C(Nc1ccccc1[N+](=O)[O-])c1ccc(Cl)c(S(=O)(=O)NCc2ccccc2)c1,-6,34
COc1ccc(-c2cn3c(n2)N(C(=O)Cc2cccs2)CCC3)cc1,-1,34
COc1cc(OC)c(C2N(c3ccc(Cl)c(Cl)c3)C(=O)C3CCCN32)cc1OC (stereo not given),-1,98*
Cc1cc(=O)oc(C)c1C(=O)NCc1cccs1,-11,14
Cc1ccc(C2=NN(C(=O)c3ccccc3Cl)C(O)(C(F)(F)F)C2)cc1 (stereo not given),0,-1
O=C1CC(c2ccccc2Cl)c2c(n[nH]c2-c2ccccc2)N1 (stereo not given),2,69*
COc1cccc(CNC(=O)N2CCC3(CC2)Nc2cc(F)ccc2-n2cccc23)c1,3,44
SMILES,Pf apPOL inh,mHTT CaM bind
Cc1ccc(CNS(=O)(=O)c2ccc3[nH]c4c(c3c2)CCCCC4)cc1,-10,10
O=C(Nc1c2c(nn1-c1ccc(F)cc1)CSC2)C1CCCC1,-7,57*
COc1cc2ncnc(SCC(=O)N3CCOCC3)c2cc1OC,-8,-8
COc1ccc(OC)c(Nc2nc(CC(=O)NCCc3c[nH]c4ccccc34)cs2)c1,-4,53*
CCc1cccc(NC(=O)C2CCN(c3cc(=O)n(C)c(=O)n3C)CC2)c1,-2,66*
CCCc1cc(=O)oc2c(CN3CCC(C)CC3)c(O)ccc12,2,-12
CC(C)(C)NC(=S)NNC(=O)c1ccccc1,2,nt
O=C(NCCc1ccccc1)N1CCC2(CC1)Nc1ccccc1-n1cccc12,-2,69*
Cc1ccc(S(=O)(=O)N2CCCC(C)(C(=O)NCc3ccc(F)cc3)C2)cc1C (stereo not given),-1,89*
Oc1oc(-c2ccc(Cl)cc2)nc1C=Nc1ccc(Cl)cn1,62*,-1
COc1cc2c(cc1OC)CN(C(=O)C(Cl)(Cl)Cl)CC2,-14,-3
CC(C)CC(=O)Nc1c(C(=O)Nc2ccccc2F)oc2cccnc12,4,-9
O=C(C=Cc1ccc(O)c(O)c1)OC1CC(O)(C(=O)O)CC(O)C1O (stereo not given),-10,nt
O=C(Cc1nc(-c2ccccn2)n[nH]1)NC1CCCC1,-10,98*
COc1ccc(OC)c(CN2CCc3nc(N4CCN(c5ncccn5)CC4)ncc3C2)c1,0,99*
C[N+]1(CC(O)COc2ccc(C34CC5CC(CC(C5)C3)C4)cc2)CCCCCC1 (stereo not given),-4,91*
Cc1c(C)c2ccc(OCC(N)=O)c(C)c2oc1=O,-8,-3
CCOc1cc(/C=C2/SC(=Nc3ccccc3)NC2=O)ccc1O,-14,45
Cc1nc(C(=O)NCc2cccs2)c(C)n1C1CCN(C)CC1,-4,0

# Screening results as filed in PubChem BioAssay.
